From PubChem BioAssay (NCI)
The panel holds about 79,000 compounds, 15% with a hit somewhere; the sample as a whole holds those more often. Activity calls are given as the source filed them. No stated cut-off is given here; in the data, active means growth inhibition above about 70%; inactive means the rest.

How the values were obtained:
[1] = NCI Yeast Anticancer Drug Screen. Data for the rad50 strain (AID 155);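 further: 0% = growth of vehicle-only cultures of the same strain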; conditions: S. cerevisiae rad50 strain growth inhibition, active compounds read high; at 50.0 µM unless noted
Procedure, shortened: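 Genetically altered yeast (DNA repair pathway); compound treatment; growth inhibition vs vehicle ctrl.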

[2] = NCI Yeast Anticancer Drug Screen. Data for the mec2-1 strain (AID 157); conditions: S. cerevisiae mec2-1 strain, active compounds read high; at 50.0 µM unless noted
Procedure, shortened: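 Mutant yeast (mec2-1) grown with compound; growth inhibition relative to vehicle control reported.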

[3] = NCI Yeast Anticancer Drug Screen. Data for the sgs1 mgt1 strain (AID 161);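 further: 0% = growth of cultures given vehicle only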; conditions: S. cerevisiae sgs1 mgt1 strain, active compounds read high; at 50.0 µM unless noted
Procedure, shortened: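 Growth of a repair-deficient yeast mutant was monitored after compound treatment and expressed as inhibition relative to vehicle-treated cultures.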

[4] = NCI Yeast Anticancer Drug Screen. Data for the cln2 rad14 strain (AID 165);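 further: 0% = growth equal to vehicle treated cultures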; conditions: S. cerevisiae cln2 rad14 strain, active compounds read high; at 50.0 µM unless noted
Procedure, shortened: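 Readout is yeast growth inhibition versus vehicle-treated controls, using a strain with cln2 and rad14 alterations exposed to compound.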

[5] = NCI Yeast Anticancer Drug Screen. Data for the bub3 strain (AID 167); conditions: S. cerevisiae bub3 mutant strain, active compounds read high; at 50.0 µM unless noted
Procedure, shortened: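 Yeast carrying a defined mutation is treated with each compound, and growth is compared with that of vehicle-exposed cells to give inhibition.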

[6] = NCI Yeast Anticancer Drug Screen. Data for the mlh1 rad18 strain (AID 175); conditions: S. cerevisiae mlh1 rad18 strain growth inhibition, active compounds read high; at 50.0 µM unless noted
Procedure, shortened: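 Genetically defined yeast (DNA repair-deficient) exposed to compounds; growth inhibition determined relative to vehicle.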

Measured: growth inhibition

COc1ccc(/C(C)=N/N=C\c2cc(OC)c(OC)c(OC)c2)cc1
inactive: [1] 6.95% | [2] 3.15% | [3] -10.8% | [4] 14.8% | [6] 8.2%
active: [5] 83.2%

COc1ccc(C(=O)/C=C/c2ccc(OCC#N)cc2)cc1OC
inactive: [1] -39.5% | [2] -61.4% | [3] -38.5% | [4] -30.2% | [5] -33% | [6] -54.1%

COc1cc([N+](=O)[O-])c(S(=O)(=O)O)cc1NS(=O)(=O)c1ccc(C)cc1
inactive: [1] 7.8% | [2] 16.6% | [3] 22% | [4] 3.95% | [5] 1.4% | [6] 10.2%

Nc1ccccc1SC1CC(=O)N(c2ccc3c(c2)OCO3)C1=O (stereo unspecified)
inactive: [1] 6.55% | [2] 8.85% | [3] 20.4% | [4] 16.4% | [5] 8.35% | [6] 16.3%

Nc1cc([N+](=O)[O-])ccc1C(=O)O
inactive: [1] 15.2% | [2] 0.05% | [3] -11.4% | [4] -3.1% | [5] 2.65% | [6] -14.3%

Cc1ccc(S(=O)(=O)CC(=O)NC(C)C)cc1
inactive: [1] -3.9% | [2] -17% | [3] 4% | [4] 17.2% | [5] 3.2% | [6] 20.8%

O=[N+]([O-])c1ccccc1N1CCCCC1
inactive: [1] 23.9% | [2] 7.05% | [3] 14.9% | [4] 25.6% | [5] -4.05% | [6] 27.2%

c1ccc(OC2=NC3=S(S2)SC(Oc2ccccc2)=N3)cc1
inactive: [1] 43.2% | [2] -4.15% | [3] 56.7% | [4] 10.6% | [5] 12.5% | [6] -3.35%

CCCCN1CC(=O)N2CCCC(c3ccccc3)N2C(=O)C1 (stereo unspecified)
inactive: [1] 7.55% | [2] -0.95% | [3] 17.6% | [4] 15.4% | [5] 10.5% | [6] -3.5%

O=C1c2cc([N+](=O)[O-])ccc2-c2ccc3c4ccc5c6c(ccc(c7ccc1c2c73)c64)C(=O)c1cc([N+](=O)[O-])ccc1-5
inactive: [1] 14% | [2] -10.6% | [3] -3.15% | [4] 21.4% | [5] -35.2% | [6] 26.1%

CCCC(C)C(=O)OCc1ccccc1 (stereo unspecified)
inactive: [1] 16.6% | [2] -9.5% | [3] 5.35% | [4] -13.7% | [5] 6.7% | [6] 5%

CC(=O)NC(CCCCNC(=O)N(CCCl)N=O)C(=O)NCc1ccccc1 (stereo unspecified)
inactive: [1] 1.2% | [2] -1.15% | [3] 0.7% | [4] 14.7% | [5] -2.35% | [6] -1.85%

NCCS(=O)(=O)O
inactive: [1] 1.8% | [2] 8.7% | [3] 7.7% | [4] 19.8% | [5] -5.6% | [6] -6.95%

O=C(c1ccccc1)c1ccc(NC(=O)C(F)(F)F)cc1
inactive: [1] 15.7% | [2] 5.9% | [3] 3.85% | [4] 4.75% | [5] -0.15% | [6] 18.9%

CC(=O)OC1c2ccccc2CCCCCCC12OCCO2 (stereo unspecified)
inactive: [1] -25.1% | [2] -36.4% | [3] -53.2% | [4] 1.8% | [5] -36.3% | [6] -7.25%

COc1ccc(C(=O)CN2CCN(c3ccccc3)CC2)cc1
inactive: [1] 14.7% | [2] -7.05% | [3] 17.1% | [4] -52.6% | [5] 23% | [6] 5.35%

O=c1nc2sccn2c2ncccc12
inactive: [1] -18.5% | [2] 5.35% | [3] -11.8% | [4] 46.6% | [5] 10.9% | [6] 16.1%

CN(C)c1ccc(Cc2ccc(N(C)C)cc2N)cc1
inactive: [1] -0.85% | [2] 2.2% | [3] 2.75% | [4] 10.1% | [5] -25.2% | [6] -4.05%

CC(C)(C)OC(=O)NCC(=O)NC1C/C(=N\O)c2sccc21 (stereo unspecified)
inactive: [1] 17.4% | [2] 5.8% | [3] 11.3% | [4] 15.6% | [5] -5.35% | [6] 39.5%

CNC(=O)Nc1cccc(C(=O)O)c1
inactive: [1] -0.3% | [2] -16.8% | [3] -11.1% | [4] -50.9% | [5] 4.35% | [6] 4.35%

CCC[C@@H]1C(=O)N=C(N)N1C(=O)OCc1ccccc1
inactive: [1] 18.6% | [2] 8.4% | [3] 7.75% | [4] 1.8% | [5] -5.8% | [6] 2.5%

C=CC(=O)OCCOCCCC
inactive: [1] 8.75% | [2] 5.4% | [3] -4.7% | [4] -21.9% | [5] -15.1% | [6] 4.85%

C/C(=N\NC(=O)Nc1ccc(N=Nc2ccccc2)cc1)c1ccncc1
inactive: [1] 17.4% | [2] 10.5% | [3] 19.1% | [4] 1.5% | [5] 14.3% | [6] 10.7%

CCCCCCOc1ccccc1CO
inactive: [1] 14.7% | [2] 10.6% | [3] -1.5% | [4] 2% | [5] -8.15% | [6] 10.8%

Nc1nnc2nc(CC(=O)c3ccc(Cl)c(Cl)c3)/c(=C/C(=O)c3ccc(Cl)c(Cl)c3)n12
inactive: [1] 11.5% | [2] 12.3% | [3] -12.3% | [4] 17.2% | [5] 1.7% | [6] -10.2%

C/C(=N/N)c1ccc2[nH]c3c(C)cc([N+](=O)[O-])c(C)c3c2c1
inactive: [1] 16.9% | [2] -6.9% | [3] -22.9% | [4] 13.7% | [5] 3.65% | [6] 6.35%

O=c1[nH]c2ccc([N+](=O)[O-])cc2nc1/C(=N/Nc1ccccc1)C(O)c1ccco1 (stereo unspecified)
inactive: [1] -4.6% | [2] -9.1% | [3] -12.8% | [4] 6% | [5] -10.6% | [6] 12.9%

COC(=O)C1NC(=O)C(N2C(=O)c3ccccc3C2=O)=CSC1(C)C (stereo unspecified)
inactive: [1] -15.8% | [2] -3.05% | [3] 1.15% | [4] -11.6% | [5] -48% | [6] -7.2%

CCOC(=O)C1=C(O)C(=O)C=C(O)C1=N
inactive: [1] -12.2% | [2] -2.6% | [3] -11.6% | [4] 4.5% | [5] -18.4% | [6] 9.65%

CC(=O)OCC1OC(n2c(Br)nc3c(=O)[nH]c(N)nc32)C(OC(C)=O)C1OC(C)=O (stereo unspecified)
inactive: [1] -1.5% | [2] 4.3% | [3] 0.8% | [4] -14.8% | [5] -10.2% | [6] 5.6%

C=CCSC[C@H](NC(=O)COc1ccccc1)C(=O)NC(C(=O)OCc1ccc([N+](=O)[O-])cc1)=C(C)C
inactive: [1] 45.8% | [2] 26.6% | [3] 24.6% | [4] 31.1% | [5] 39.4% | [6] 14.4%

O=C1CCC2OC3CCC(=O)N3CN12 (stereo unspecified)
inactive: [1] 9.8% | [2] 8% | [3] 6.55% | [4] -11.3% | [5] 4.95% | [6] -3.6%

O=S(=O)(c1ccccn1)c1nc2ccccc2s1
inactive: [1] -1.75% | [2] 7.1% | [3] -0.45% | [4] 17.1% | [5] -2.8% | [6] 0.45%

COC(=O)C1CCCC1
inactive: [1] 3.75% | [2] -44% | [3] 16.2% | [4] 9.4% | [5] -2.8% | [6] 22.6%

CCC(=O)NC(Nc1ccccc1F)(C(F)(F)F)C(F)(F)F
inactive: [1] -29.2% | [2] -18.2% | [3] -18.1% | [4] -4% | [5] -41.9% | [6] -35.9%

COc1cc(C(CC(=O)O)C(=O)O)c([N+](=O)[O-])cc1OC (stereo unspecified)
inactive: [1] -23.2% | [2] 1.1% | [3] 2.2% | [4] 0% | [5] 24.5% | [6] 7.4%

COc1c2c(cc3c1C(CCCc1ccccc1)N(C)CC3)OCO2 (stereo unspecified)
inactive: [1] 22.4% | [2] 7.6% | [3] 30.7% | [4] 11.5% | [5] 9.75% | [6] 28.6%

C/C(=N\NC(=S)Nc1ccccc1)[C@H]1C2CCC(C2)C1C/C=C\CCCC(=O)O (stereo partly specified)
inactive: [1] 26.1% | [2] 17.3% | [3] 25.9% | [4] 48.1% | [5] 37.5% | [6] 13.4%

Cc1ccc(S(=O)(=O)CCC#N)cc1
inactive: [1] 0.25% | [2] 8.2% | [3] -5.65% | [4] -9.35% | [5] -8.2% | [6] -11.7%

CN(C)CCNC(=O)Cn1ccc(=O)c2ccc([N+](=O)[O-])cc21
inactive: [1] 11.9% | [2] 6.55% | [3] 20.6% | [4] 20.8% | [5] -5.85% | [6] -39.5%

OC1CN(c2ccc(Br)cc2)CC(O)CN(c2ccc(Br)cc2)C1 (stereo unspecified)
active: [1] 98.7% | [2] 99.7% | [3] 99.7% | [4] 99.5% | [5] 99.5% | [6] 99.7%
